PubChem BioAssay (NCATS)
Inconclusive results are not listed. Active and inactive are the calls of the source. Calls come from the whole dose curve; as a rule, active = well fitted cell-killing curve with a large enough effect; inconclusive = small, poorly fitted or top-dose-only effect, or effect the other way; inactive = no such curve, though single readings can be large or run the other way.

Assay: Viability qHTS for spleen associated tyrosine kinase inhibitor (SYKi) naive MV4-11 cells (AID 1963823); note: nearly all actives have a fitted effect of over 40% in size
Conditions: MV4-11 AML viability, CellTiter-Glo luminescence, 72 h; series mostly up to 45 µM; viability (% of control): at the top concentration
Procedure, shortened: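 qHTS, SYK inhibitor-naive MV4-11; 500 cells/well; 72 hr compound exposure, 37 C; CellTiter-Glo added, 10 min RT; luminescence read.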
Potency is the fitted concentration of half-maximal effect.

| SMILES | viability (% of control) | Potency |
| --- | --- | --- |
| C/C=C/C=C/C(O)=C1/C(=O)[C@]2(C)C(=O)[C@@](C)(O)[C@H]1[C@H]([C@@]1(C)OC(=O)C(C)=C1O)[C@H]2C(=O)CC/C=C/C | 74.5% [at 17.3 µM] (inactive) | – |
| CC1OC(=O)C[C@@H]2C(C(=O)O)=CO[C@@H](O[C@H]3O[C@H](CO)[C@@H](O)[C@H](O)[C@H]3O)[C@H]12 (stereo not given in full) | 72.8% (inactive) | – |
| CC1(C)CC2C3=CCC4C5(C)CCC(OC6OC(CO)C(O)C(OC7OC(CO)C(O)C(OC8OC(CO)C(O)C(OC9OC(COC%10OC(CO)C(O)C(O)C%10O)C(O)C(O)C9O)C8O)C7O)C6O)C(C)(C)C5CCC4(C)C3(C)CCC2(C(=O)O)CC1O (stereo not given) | 81.7% [at 9.25 µM] (inactive) | – |
| COc1cc(C)c(C(=O)O[C@H]2[C@@H](OC(C)=O)[C@H](n3ccc(=O)[nH]c3=O)O[C@@H]2CO)c(OC)c1 | 79% [at 17.3 µM] (inactive) | – |
| COC(=O)C1=CO[C@@H](O[C@@H]2O[C@H](CO)[C@@H](O)[C@H](O)[C@H]2O)[C@@H]2[C@@H](CO)[C@@H](O)C(O)[C@H]12 (stereo not given in full) | 87.7% [at 17.3 µM] (inactive) | – |
| CC(O)(C(=O)O)C1CCC2(C)C1CCC1(C)C2CCC2C3(C)CCC(O)C(C)(COC4OC(CO)C(O)C(O)C4O)C3CCC21C (stereo not given) | 57.5% [at 17.3 µM] (inactive) | – |
| CC1(C)CCCC2(C)C(C(=O)O)=CCC12 (stereo not given) | 53.4% (inactive) | – |
| CC(C)S(=O)(=O)N[C@H]1CCOC[C@@H]1c1ccc(-c2ccc(C#N)s2)cc1 | 59.3% (inactive) | – |
| C[C@@H]1CC[C@]2(C(=O)O)CC[C@]3(C)C(=CCC4[C@@]5(C)C[C@@H](O)[C@H](O)[C@@](C)(CO)C5CC[C@]43C)C2[C@]1(C)O (stereo not given in full) | 76.2% [at 17.3 µM] (inactive) | – |
| CN(C)CCn1cc(S(=O)(=O)c2cccc(F)c2)c2cccnc21 | 59.2% (inactive) | – |
| C=C1CC[C@@H]2[C@](C)(CO[C@@H]3O[C@H](CO)[C@@H](O)[C@H](O)[C@H]3O)CCC[C@@]2(C)[C@@H]1CCC1=CCOC1=O | 70.1% [at 17.3 µM] (inactive) | – |
| C[C@@H]1CC[C@]2(C(=O)O[C@@H]3O[C@H](CO)[C@@H](O)[C@H](O)[C@H]3O)CC[C@]3(C)C(=CCC4[C@@]5(C)C[C@@H](O)[C@H](O)[C@](C)(C(=O)O)C5CC[C@]43C)[C@@H]2[C@]1(C)O (stereo not given in full) | 79.5% [at 17.3 µM] (inactive) | – |
| CNC(=O)COC(=O)NCCC1CCN(c2cccc(C)n2)CC1 | 73.7% (inactive) | – |
| OC/C=C/C=C/[C@H]1Cc2cc(O)cc(O)c2O1 | 79.6% (inactive) | – |
| CC1C2=CC(=O)OC2(O)CC2C1CCC1C(C)(C)CCC(O)C21C (stereo not given) | – | 12.8 µM (active) |
| CC(=O)O[C@@](C)(C(=O)/C=C/C(C)(C)O)[C@H]1[C@H](O)C[C@@]2(C)[C@@H]3CC=C4[C@@H](C=C(O)C(=O)C4(C)C)[C@]3(C)C(=O)C[C@]12C | – | 0.317 µM (active) |
| CC1(C)CCCC2(C)C(CO)C3CCC2C31 (stereo not given) | 88.2% (inactive) | – |
| C=C(C)[C@@H]1CCC2=CC(=O)C[C@@H](C)[C@]2(C)C1 | 88.9% [at 91.9 µM] (inactive) | – |
| C[C@H]1[C@H](C)CC[C@]2(C(=O)O)CC[C@]3(C(=O)O)C(=CCC4[C@@]5(C)CC[C@H](O[C@@H]6O[C@H](C)[C@@H](O)[C@H](O)[C@H]6O)C(C)(C)C5CC[C@]43C)[C@H]12 (stereo not given in full) | 83.4% [at 17.3 µM] (inactive) | – |
| Cc1cn2cc(CC(=O)N3CCC4(CC3)CN(Cc3ccc(-n5nccn5)cc3Cl)C4)nc2s1 | – | 16.4 µM (active) |
| CCC(C)/C=C(C)/C=C/C1=CC2=C(Cl)C(=O)C(C)(OC(C)=O)C(=O)C2=CN1C(CC(=O)O)C(=O)O (stereo not given) | 65.8% [at 17.3 µM] (inactive) | – |
| C/C(=C\CCC(C)CCO)C(=O)O[C@@H]1[C@@H](O)[C@H](OC2OC=C(C(=O)O)C3CCC(C)(O)C23)O[C@H](CO)[C@H]1O (stereo not given in full) | 91.2% [at 17.3 µM] (inactive) | – |
| O=C(NCCN1CCCC1)c1cc(-c2ccc(CN3CCOCC3)cc2)nc2ccc(F)cc12 | 48.8% [at 17.3 µM] (inactive) | – |
| CC(C)=C1C[C@@]2(C)C(=CC1=O)CC[C@@H](O)[C@@H]2C | 68.3% (inactive) | – |
| CC1(C(=O)O)CCCC2(C)C3CCC4CC3(CCC12)CC4(O)CO (stereo not given) | 78% (inactive) | – |
| CC1(C(=O)O)CCCC2(C)C3CCC4CC3(CCC12)CC4=O (stereo not given) | – | 13 µM (active) |
| CC(c1ncncc1F)C(O)(Cn1cncn1)c1ccc(F)cc1F (stereo not given) | 64.3% (inactive) | – |
| [N-]=[N+]=N[C@]1(CO)O[C@@H](n2ccc(N)nc2=O)[C@@H](O)[C@@H]1O | 70.1% (inactive) | – |
| CC[C@H]1OC(=O)[C@H](C)[C@@H](O[C@H]2C[C@@](C)(OC)[C@@H](O)[C@H](C)O2)C(C)[C@@H](O[C@@H]2O[C@H](C)C[C@H](N(C)C)[C@H]2O)[C@](C)(O)C[C@@H](C)CN(C)[C@H](C)[C@@H](O)[C@]1(C)O (stereo not given in full) | 52.4% (inactive) | – |
| C=C[C@H]1[C@H](O[C@@H]2O[C@H](CO)[C@@H](O)[C@H](OC(=O)/C=C/c3ccc(O)c(OC)c3)[C@H]2O)OC=C2C(=O)OCC[C@]21O | 71.3% [at 17.3 µM] (inactive) | – |
